Screening results from PubChem BioAssay.
ERK AVP block: qHTS Assay for Inhibitors of the ERK Signaling Pathway using a Homogeneous Screening Assay. 72,000 compounds, 0.99% hits. Potency, µM (doses to about 57.5 µM), hits mostly inhibitors. HEK293-V1b, vasopressin-stimulated pERK AlphaScreen; also: nearly all actives have a fitted effect of over 55% in size
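Phosphorylated ERK1/2 detected via AlphaScreen bead proximity in lysates of V1b-expressing HEK293 cells given 25 nM vasopressin for 5 min after 30 min compound exposure (37 °C). AC50 from Hill equation; basal DMSO 0%, vasopressin 100%.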
TsaE inh: qHTS Assay for Inhibitors of YjeE | purified YjeE enzyme, qHTS inhibition assay | tRNA threonylcarbamoyladenosine biosynthesis protein TsaE (Escherichia coli (strain … | 71,000 compounds, 0.05% hits | Potency, µM | AID 605, 2007
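Fluorescence polarization of a BODIPY Texas Red–ADP probe (2 uM) bound to purified YjeE (10 uM) was read after 15 min room-temperature incubation with compounds. Loss of polarization marks inhibitors; ADP serves as titrated control.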
BRCT inh red: qHTS Assay for Inhibitors of BRCT-Phosphoprotein Interaction (Red Fluorophore) | 75,000 compounds, 0.03% hits | Potency, µM (series often up to 76.9 µM), hits mostly inhibitors | Breast cancer type 1 susceptibility protein (Homo sapiens), P38398 | BRCT-phosphopeptide binding, red fluorescence polarization | AID 892, 2007
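Rhodamine-labelled pBACH1 10-mer (100 nM) bound to BRCT domain (100 nM) at pH 7.3; compounds incubated 12 min room temperature, polarization read. Free peptide defines full inhibition; unlabelled decapeptide titrated as control.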
BRCT inh green: qHTS Assay for Inhibitors of BRCT-Phosphoprotein Interaction (Green Fluorophore); Breast cancer type 1 susceptibility protein (Homo sapiens), P38398; BRCA1 BRCT-phosphopeptide binding, green fluorescence polarization; Potency, µM (highest dose often 76.9 µM), hits mostly inhibitors; 75,000 compounds, 0.05% hits
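Fluorescence polarization: His-tagged BRCT (~35 kDa BRCA1 C-terminus, 250 nM) bound to 100 nM fluorescein-labeled phosphorylated 10-aa BACH1 peptide, pH 7.3 phosphate buffer with DTT and Tween 20. Compounds incubated 12 min at room temperature; inhibition read as lowered polarization.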
Pol III holo inh: qHTS Assay for Inhibitors of DNA Polymerase III Holoenzyme System | reconstituted DNA polymerase III holoenzyme replication, biochemical | Potency, µM (top dose mostly 57.1 µM) | 71,000 compounds, 0.25% hits
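Reconstituted *E. coli* holoenzyme (0.35 nM Pol III, 1 nM beta, 154 nM SSB, 2 nM primase) was preincubated with compound for 15 min at RT. Synthesis on 1.4 nM ssM13Gori ran 35 min, then was stopped with PicoGreen/EDTA and read as dsDNA fluorescence.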
USP2a inhib: qHTS Assay for Inhibitors of Ubiquitin-specific Protease USP2a; AID 927, 2007; Potency, µM (top dose mostly 38.3 µM), most hits filed as inhibitors; USP2a enzymatic assay, qHTS inhibition; Ubiquitin carboxyl-terminal hydrolase 2 (Homo sapiens), O75604; 60,000 compounds, 0.1% hits; also: nearly all actives have a fitted effect of over 60% in size
Target sequence (O75604 whole entry, looked up): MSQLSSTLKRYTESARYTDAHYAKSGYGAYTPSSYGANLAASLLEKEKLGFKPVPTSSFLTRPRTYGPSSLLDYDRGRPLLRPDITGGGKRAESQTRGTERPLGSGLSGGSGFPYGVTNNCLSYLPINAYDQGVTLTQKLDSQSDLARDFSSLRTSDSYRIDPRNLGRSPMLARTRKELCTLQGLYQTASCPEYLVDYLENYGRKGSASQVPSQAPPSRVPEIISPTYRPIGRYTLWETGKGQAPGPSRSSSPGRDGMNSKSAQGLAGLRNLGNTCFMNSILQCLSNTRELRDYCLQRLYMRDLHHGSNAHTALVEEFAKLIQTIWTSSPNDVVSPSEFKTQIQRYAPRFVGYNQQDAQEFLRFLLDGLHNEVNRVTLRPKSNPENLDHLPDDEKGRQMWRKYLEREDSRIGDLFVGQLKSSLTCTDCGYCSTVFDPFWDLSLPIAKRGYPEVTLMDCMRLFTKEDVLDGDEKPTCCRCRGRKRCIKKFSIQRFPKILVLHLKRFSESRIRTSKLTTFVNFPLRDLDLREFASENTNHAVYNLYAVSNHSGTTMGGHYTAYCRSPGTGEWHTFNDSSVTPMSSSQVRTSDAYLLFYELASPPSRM
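20 nM USP2 core + cpd, 30 min RT; add 20 nM Ub-PLA2/20 uM NBD C6-HPC; read Ex460/Em535 at 0 h and 2.5 h. Normalized to NEM; qHTS curve fit/classification.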
Large screens that a line does not name were inactive. Sampled rows, rich in hits. Any-hit rate of the full collection: about 1.3%. Calls follow the shape of the dose curve; as a rule, active = well fitted curve in the direction sought with a large enough effect; inconclusive = small, poorly fitted or top-dose-only effect, or another doubt; inactive = no such curve, though single readings can be large; an effect the other way counts as inactive or inconclusive.

CN(C)c1ccc(N=Cc2nc(-c3ccccc3)oc2O)cc1	ERK AVP block 13µM, TsaE inh inconclusive
C=CCNc1ncnc2c1cnn2-c1ccc(C)cc1C	none (no result: ERK AVP block, USP2a inhib)
Cc1cccc(N2CCN(C(=O)CSCc3c(C)noc3C)CC2)c1C	ERK AVP block 25µM
Cc1nc(N2CCOCC2)c2cc(-c3ccccc3)sc2n1	ERK AVP block 16µM
O=C(Cn1cnc2sc(-c3ccccc3)cc2c1=O)N1CCOCC1	none
CCOC(=O)c1[nH]c2c(c1C)C(=O)CC(c1ccc(OC)c(OC)c1)C2 (centres undefined)	none
O=C(Nc1cccc2cccnc12)[C@@H]1[C@@H](C(=O)O)[C@H]2CC[C@@H]1O2	none (no result: USP2a inhib)
Nc1nc(CN2CCN(c3cccc(Cl)c3)CC2)nc(N2CCCc3ccccc32)n1	ERK AVP block 6.3µM
CCCOc1ccccc1-c1nc2n[nH]nc2c(=O)[nH]1	USP2a inhib 10µM
O=C(O)C(NS(=O)(=O)c1cccc2cccnc12)c1ccccc1 (centres undefined)	none (no result: ERK AVP block, USP2a inhib)
O=C(c1cc2ncc(Br)cn2n1)N1CCN(C(=O)c2ccco2)CC1	Pol III holo inh 25µM
O=C(CN1C(=O)c2ccccc2S1(=O)=O)NCCSc1ccccc1	none
Cc1noc(C)c1CSCC(=O)N1CCN(c2ccc(F)cc2)CC1	none
COc1ccc(OC)c(CCNC(=O)Cn2sc3nc(C)cc(C)c3c2=O)c1	ERK AVP block 16µM, TsaE inh inconclusive (no result: USP2a inhib)
CCOCCOC(=O)c1[nH]c2c(c1C)C(=O)CC(c1ccc(N(C)C)cc1)C2 (centres undefined)	ERK AVP block 25µM (no result: USP2a inhib)
[N-]=[N+]=Nc1ccc(C(=O)CSC[C@@H](NC(=O)CC[C@@H](N)C(=O)O)C(=O)NCC(=O)O)cc1	none
CSc1ccccc1N=Cc1nc(-c2ccccc2)oc1O	none
COc1cc(C2CC(=O)c3c([nH]c(C(=O)OCCOC(C)C)c3C)C2)cc(OC)c1OC (centres undefined)	ERK AVP block 4µM (no result: USP2a inhib)
O=C(O)CCc1c2ccc(=O)c(O)c-2oc2c(O)c(O)ccc12	BRCT inh red inconclusive, BRCT inh green inconclusive, Pol III holo inh 0.079µM (no result: USP2a inhib)
CN(C)c1ccc(NC(=O)CCCc2ccccc2)cc1	ERK AVP block 20µM
CC1(C)CC(=O)C2=C(C1)OC1=C(C(=O)CC(C)(C)C1)C2c1ccc(O)cc1O	ERK AVP block 10µM, TsaE inh inconclusive, USP2a inhib inconclusive
C=CCNc1ncnc2c1[nH]c1ccc(C)cc12	ERK AVP block 32µM
c1ccc(-c2cc3c(N4CCOCC4)ncnc3s2)cc1	ERK AVP block 20µM
CCCCCCCCC/C=C/CC1CC(=O)OC1=O (centres undefined)	none (no result: USP2a inhib)
Cc1ccc(SCCNC(=O)CN2C(=O)c3ccccc3S2(=O)=O)cc1	ERK AVP block 7.9µM
Cc1ccc(C(=O)Nc2ccc(S(=O)(=O)O)c3cc(S(=O)(=O)O)cc(S(=O)(=O)O)c23)cc1NC(=O)c1cccc(NC(=O)Nc2cccc(C(=O)Nc3cc(C(=O)Nc4ccc(S(=O)(=O)O)c5cc(S(=O)(=O)O)cc(S(=O)(=O)O)c45)ccc3C)c2)c1	ERK AVP block inconclusive, Pol III holo inh 32µM
COCC(=O)O[C@]1(CCN(C)CCCc2nc3ccccc3[nH]2)CCc2cc(F)ccc2[C@@H]1C(C)C	ERK AVP block 20µM
CCCOc1ccccc1NC(=O)c1ccc(N)cc1	none
OC[C@@H]1NC[C@@H](O)[C@H]1O	none
COc1ccc2c(c1)[n+]([O-])c(/C(C)=N/NC(N)=S)c(C)[n+]2[O-]	none (no result: USP2a inhib)
O=C(NC1CCS(=O)(=O)C1)OC1CCCCC1 (centres undefined)	Pol III holo inh 0.5µM
